# Laboratory results as given in PubChem BioAssay (NCI).
# About 83,000 compounds went through this panel and 20% of them were active in at least one assay; those are over-represented in the sample as a whole.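 Testing used 96-well plates and a 48-hour single-concentration exposure. Example: -40 means 40% of the starting cells died.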 Unmarked numbers belong to inactive results. Active and inactive are the calls of the source. Rule for the calls: active = growth percent below 10; inactive = the rest.
# Test system: HL-60(TB) leukemia
# Assay: NCI-60 one-dose screen, 48 h (100 = growth as untreated, 0 = no growth, -100 = all killed)
# Settings: 10 µM unless noted
row,SMILES,growth
1,CCCn1c(=S)sc2c(NNC(C)=O)nc(C)nc21,58.1%
2,COc1ccc(C(=NN=C(N)N)c2ccc(OC)cc2)cc1,15.5%
3,O=c1c2cccc3c(N4CCOCC4)ccc(c32)c2nc3ccccc3n12,80.2%
4,COCCOC(=O)COc1ccc(OC)cc1,90.7%
5,NCCCc1nnc(CCC(=O)c2nc3ccccc3[nH]2)o1,92.3%
6,CC[C@@H](C(=O)[C@@H](C)[C@@H](O)[C@H](C)[C@@H]1O[C@@H]([C@@H](CC)C(=O)ONC(=O)c2ccccc2O)CC[C@@H]1C)C1O[C@]2(C=CC(=O)[C@]3(CC[C@@](C)([C@H]4CC[C@](O)(CC)[C@H](C)O4)O3)O2)[C@H](C)C[C@@H]1C (stereo not given in full),-45.7% (active)
7,OC(CN1CCCC2CCCCC21)c1cc2ccccc2c2ccccc12 (stereo not given),84.9%
8,Clc1nn2c(Cn3cnc4c(NCc5ccccc5)ncnc43)nnc2c2ccccc12,23%
9,C=CCc1cc(Cl)cc2c(OC(C)=O)c(C(C)=O)c(-c3ccccc3)nc12,107%
10,CCSc1ccc2c(c1)N(CCCN1CCN(C)CC1)c1ccccc1S2,37.1%
11,COc1ccc(C2=NN3C(C2)c2cc(Br)ccc2OC3c2ccncc2)cc1 (stereo not given),93.5%
12,COc1ccc(N2C(=O)C(Oc3ccccc3)C2c2ccc(C)cc2)cc1 (stereo not given),85.4%
13,O=C(/C=C/c1ccc(Cl)cc1)/C=C/c1cc2ccccc2[nH]c1=O,55.6%
14,Cc1ccc(S(=O)(=O)n2cc(C(=O)C(=O)N3CCCCC3)c3ccccc32)cc1,85%
15,O=C1c2cccc3cccc(c23)C(=O)N1N1C(=O)c2cccc3c(N4CCNCC4)ccc(c23)C1=O,64.7%
16,CNCCNc1nc2ccccc2c2c(=O)c3cccc(OC)c3sc12,26.5%
17,CC(=O)n1nc(C(=O)OC(C)(C)C)c2cc(F)c(F)cc21,103%
18,O=Cc1ccc(F)cc1,103%
19,N=C(N)c1ccc(-c2ccc(-c3ccc(Cl)cc3)o2)nc1,110%
20,Clc1ccc(-c2nc(NCCc3ccccc3)nc3c(NCCc4ccccc4)cnn23)cc1,88.8%

row,SMILES,growth
1,OC(c1cc2cc(Cl)c(Cl)cc2c2cc(C(F)(F)F)ccc12)C1CCCCN1 (stereo not given),-21% (active)
2,COc1ccc(C(=O)C(CN(C)C)c2ccccc2)cc1 (stereo not given),3.71% (active)
3,C=C1C(=O)O[C@H]2[C@H]1CC/C(COC(=O)c1cc3cc(Cl)ccc3[nH]1)=C\CC[C@@]1(C)O[C@@H]21,-46% (active)
4,O=S(=O)(Nc1ccccn1)c1ccc(N=Nc2ccc(O)c3ncccc23)cc1,-30.6% (active)
5,C/C(=C(/c1ccc(O)cc1)c1ccc(Cl)cc1)c1ccccc1,-20.7% (active)
6,COc1ccc(-c2noc(C(=O)O)c2-c2cc(OC)c(OC)c(OC)c2)cc1,-38.5% (active)
7,CCCCCCCC/C=C\CCCCCCCCOc1ccccc1CC(=O)NCC[N+]1(C)CCCC1,2.25% (active)
8,CCOC(=O)/C(C#N)=C(/C)C1CC1,110%
9,O=C([C@@H](COCc1ccccc1)N1C(=O)[C@@H](N2C(=O)OC[C@@H]2c2ccccc2)[C@H]1/C=C/c1ccccc1)N1CCC(CCN2CCCCC2)CC1,64.5%
10,COc1cc(/C(C)=C(\c2ccc(Cl)cc2)c2ccc(OCCN(C)C)cc2)ccc1F,54.4%
11,O=C1C(Cl)C(c2ccccc2Cl)N1n1cnnc1 (stereo not given),109%
12,Cc1cc2cccnc2c2ncccc12,-11.4% (active)
13,COC(=O)c1cc2oc(/C=N\NC(=O)c3cc4oc(C)c(C)c4[nH]3)cc2[nH]1,103%
14,Cc1ccccc1CNC(=O)C1CN(c2ccc(Cl)cc2)N(c2ccc(Cl)cc2)C1=O (stereo not given),94.7%
15,CC(=O)Nc1c(C)cc(C)cc1C,99.8%
16,CCCCNC(=O)c1ccc(OCC)cc1,99.5%
17,Nc1c2c(c(O)c3c1=C(CO)C=N3)=NCCS2,-33.7% (active)
18,CCOC(=O)NC(=S)n1oc(=O)c2ccccc21,104%
19,CCOC(=O)C(Br)=P(c1ccccc1)(c1ccccc1)c1ccccc1,94.2%
20,CC/C=C\C/C=C\C[C@H]1C/C=C2/C(=O)C=C[C@@H]2C/C=C\CCC(=O)O1,1.1% (active)
